Results: ChEMBL document CHEMBL1961873, “Compounds: GSK PKIS; Assays: Nanosyn kinase panel” (2012)

What was measured:
[1] = tested on: Epidermal growth factor receptor (Homo sapiens), P00533 [T790M]; conditions: at 1 µM
[2] = tested on: Epidermal growth factor receptor (Homo sapiens), P00533 [L858R,T790M]; conditions: at 0.1 µM
[3] = tested on: Epidermal growth factor receptor (Homo sapiens), P00533 [L858R,T790M]; conditions: at 1 µM
[4] = target: Ephrin type-A receptor 2 (Homo sapiens) (UniProt P29317); conditions: at 0.1 µM
[5] = target: Ephrin type-A receptor 2 (Homo sapiens) (UniProt P29317); conditions: at 1 µM
[6] = target: T1, Ephrin type-A receptor 3 (Homo sapiens) (UniProt P29320); conditions: at 0.1 µM
T1 sequence (whole entry): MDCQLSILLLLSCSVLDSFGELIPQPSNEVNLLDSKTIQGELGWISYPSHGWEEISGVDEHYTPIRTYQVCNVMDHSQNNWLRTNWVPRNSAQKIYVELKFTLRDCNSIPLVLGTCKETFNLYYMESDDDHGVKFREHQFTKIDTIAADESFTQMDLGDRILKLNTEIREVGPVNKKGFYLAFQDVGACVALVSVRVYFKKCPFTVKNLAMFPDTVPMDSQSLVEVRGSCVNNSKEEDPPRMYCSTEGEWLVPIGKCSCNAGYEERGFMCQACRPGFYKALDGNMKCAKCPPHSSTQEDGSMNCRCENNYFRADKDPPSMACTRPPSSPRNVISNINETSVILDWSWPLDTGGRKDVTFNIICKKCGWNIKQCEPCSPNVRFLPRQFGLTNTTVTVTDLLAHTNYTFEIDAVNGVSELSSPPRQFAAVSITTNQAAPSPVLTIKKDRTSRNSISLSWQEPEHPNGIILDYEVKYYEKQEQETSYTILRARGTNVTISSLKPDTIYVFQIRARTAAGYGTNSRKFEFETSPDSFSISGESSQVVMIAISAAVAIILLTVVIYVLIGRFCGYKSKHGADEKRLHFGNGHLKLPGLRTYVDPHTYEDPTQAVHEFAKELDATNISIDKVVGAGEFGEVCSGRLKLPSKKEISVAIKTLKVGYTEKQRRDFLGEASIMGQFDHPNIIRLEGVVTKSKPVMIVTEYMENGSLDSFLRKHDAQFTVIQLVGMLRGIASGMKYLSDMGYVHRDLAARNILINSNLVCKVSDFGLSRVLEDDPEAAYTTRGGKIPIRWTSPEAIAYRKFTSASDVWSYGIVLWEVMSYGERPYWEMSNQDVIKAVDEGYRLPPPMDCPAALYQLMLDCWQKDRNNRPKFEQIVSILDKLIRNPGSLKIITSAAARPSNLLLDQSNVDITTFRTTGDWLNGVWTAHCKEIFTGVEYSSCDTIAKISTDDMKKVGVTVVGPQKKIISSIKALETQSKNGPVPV

[7] = target: T1, Ephrin type-A receptor 3 (Homo sapiens); conditions: at 1 µM
[8] = target: Ephrin type-A receptor 4 (Homo sapiens) (UniProt P54764); conditions: at 0.1 µM
Chain of Ephrin type-A receptor 4 (Homo sapiens) (P54764 whole entry): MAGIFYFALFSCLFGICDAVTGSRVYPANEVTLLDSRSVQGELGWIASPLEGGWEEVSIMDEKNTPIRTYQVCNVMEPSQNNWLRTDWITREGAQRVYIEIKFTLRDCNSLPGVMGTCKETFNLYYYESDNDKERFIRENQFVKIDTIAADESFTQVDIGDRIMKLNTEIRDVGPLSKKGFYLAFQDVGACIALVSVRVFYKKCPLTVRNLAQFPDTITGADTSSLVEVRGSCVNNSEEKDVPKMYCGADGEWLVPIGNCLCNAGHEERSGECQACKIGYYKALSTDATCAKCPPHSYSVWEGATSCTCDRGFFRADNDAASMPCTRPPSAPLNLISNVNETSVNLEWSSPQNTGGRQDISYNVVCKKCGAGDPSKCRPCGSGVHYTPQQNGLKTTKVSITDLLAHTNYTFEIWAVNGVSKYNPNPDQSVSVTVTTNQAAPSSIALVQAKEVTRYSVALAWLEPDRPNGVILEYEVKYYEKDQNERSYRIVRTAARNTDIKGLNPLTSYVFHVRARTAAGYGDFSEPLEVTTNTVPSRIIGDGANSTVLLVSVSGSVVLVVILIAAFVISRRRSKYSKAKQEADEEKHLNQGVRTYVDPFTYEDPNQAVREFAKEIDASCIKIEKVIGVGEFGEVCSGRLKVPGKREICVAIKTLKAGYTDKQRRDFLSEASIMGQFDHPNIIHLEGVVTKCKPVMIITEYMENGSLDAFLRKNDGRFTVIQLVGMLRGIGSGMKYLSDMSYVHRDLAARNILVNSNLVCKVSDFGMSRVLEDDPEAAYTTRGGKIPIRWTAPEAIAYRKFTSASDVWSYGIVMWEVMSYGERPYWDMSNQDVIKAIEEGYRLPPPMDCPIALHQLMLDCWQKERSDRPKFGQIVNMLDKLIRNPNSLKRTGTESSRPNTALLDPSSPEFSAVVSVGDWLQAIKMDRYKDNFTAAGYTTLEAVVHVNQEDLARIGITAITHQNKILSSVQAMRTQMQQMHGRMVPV

[9] = target: Ephrin type-A receptor 4 (Homo sapiens) (UniProt P54764); conditions: at 1 µM
[10] = target: T2, Ephrin type-B receptor 2 (Homo sapiens) (UniProt P29323); conditions: at 0.1 µM
T2 sequence (whole entry): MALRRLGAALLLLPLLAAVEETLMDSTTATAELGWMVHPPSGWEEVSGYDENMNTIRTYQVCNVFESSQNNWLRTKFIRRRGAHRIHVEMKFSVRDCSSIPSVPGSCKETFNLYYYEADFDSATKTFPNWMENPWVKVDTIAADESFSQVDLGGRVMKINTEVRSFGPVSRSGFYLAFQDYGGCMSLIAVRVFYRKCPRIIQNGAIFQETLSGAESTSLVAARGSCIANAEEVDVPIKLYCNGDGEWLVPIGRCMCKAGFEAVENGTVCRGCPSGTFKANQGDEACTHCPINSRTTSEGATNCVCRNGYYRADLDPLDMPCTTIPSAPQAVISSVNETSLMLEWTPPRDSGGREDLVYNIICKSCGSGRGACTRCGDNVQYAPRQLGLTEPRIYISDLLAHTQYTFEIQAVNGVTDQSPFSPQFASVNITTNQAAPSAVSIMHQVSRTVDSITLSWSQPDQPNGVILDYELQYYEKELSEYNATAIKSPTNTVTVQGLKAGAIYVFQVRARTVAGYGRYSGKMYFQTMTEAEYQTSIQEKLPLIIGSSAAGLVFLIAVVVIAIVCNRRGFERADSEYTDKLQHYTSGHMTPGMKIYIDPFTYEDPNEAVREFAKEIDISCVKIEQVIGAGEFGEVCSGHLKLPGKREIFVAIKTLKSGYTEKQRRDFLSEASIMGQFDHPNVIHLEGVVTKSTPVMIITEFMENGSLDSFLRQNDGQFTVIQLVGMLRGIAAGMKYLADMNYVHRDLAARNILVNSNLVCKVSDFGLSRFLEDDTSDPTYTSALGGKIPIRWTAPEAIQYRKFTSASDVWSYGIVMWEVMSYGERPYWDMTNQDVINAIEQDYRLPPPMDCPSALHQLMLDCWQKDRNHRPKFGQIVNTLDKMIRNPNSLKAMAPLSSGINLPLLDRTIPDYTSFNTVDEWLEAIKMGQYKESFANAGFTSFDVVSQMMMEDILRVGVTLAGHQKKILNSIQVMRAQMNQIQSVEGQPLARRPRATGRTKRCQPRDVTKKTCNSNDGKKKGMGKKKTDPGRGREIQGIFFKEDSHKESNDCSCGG

[11] = target: T3, Ephrin type-B receptor 3 (Homo sapiens) (UniProt P54753); conditions: at 0.1 µM
T3 sequence (whole entry): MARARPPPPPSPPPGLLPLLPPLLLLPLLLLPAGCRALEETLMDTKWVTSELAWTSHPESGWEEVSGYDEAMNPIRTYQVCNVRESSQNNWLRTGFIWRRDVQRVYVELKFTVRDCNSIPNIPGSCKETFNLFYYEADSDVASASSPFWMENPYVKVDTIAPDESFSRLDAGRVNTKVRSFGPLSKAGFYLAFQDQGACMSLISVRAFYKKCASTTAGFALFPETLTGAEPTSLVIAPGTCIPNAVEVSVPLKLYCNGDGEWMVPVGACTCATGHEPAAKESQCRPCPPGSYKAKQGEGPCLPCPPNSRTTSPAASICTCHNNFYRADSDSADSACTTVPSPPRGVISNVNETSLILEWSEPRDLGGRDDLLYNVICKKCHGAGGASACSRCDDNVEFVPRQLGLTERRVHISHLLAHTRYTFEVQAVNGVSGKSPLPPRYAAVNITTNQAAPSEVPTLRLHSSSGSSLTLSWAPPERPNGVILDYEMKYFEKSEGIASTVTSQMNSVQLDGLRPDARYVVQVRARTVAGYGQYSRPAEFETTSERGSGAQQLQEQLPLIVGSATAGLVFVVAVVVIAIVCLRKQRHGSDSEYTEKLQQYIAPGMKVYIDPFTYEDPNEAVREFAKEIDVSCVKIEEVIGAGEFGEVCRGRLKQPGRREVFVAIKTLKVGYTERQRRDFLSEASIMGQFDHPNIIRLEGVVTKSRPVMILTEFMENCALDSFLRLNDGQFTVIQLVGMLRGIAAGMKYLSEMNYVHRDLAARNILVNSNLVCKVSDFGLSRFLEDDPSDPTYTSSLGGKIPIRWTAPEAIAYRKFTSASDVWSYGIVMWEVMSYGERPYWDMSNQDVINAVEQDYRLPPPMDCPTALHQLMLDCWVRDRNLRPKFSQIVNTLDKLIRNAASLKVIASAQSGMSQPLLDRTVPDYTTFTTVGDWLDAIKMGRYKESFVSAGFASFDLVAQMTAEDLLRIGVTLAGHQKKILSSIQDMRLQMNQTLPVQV

[12] = target: T3, Ephrin type-B receptor 3 (Homo sapiens); conditions: at 1 µM
[13] = target: T4, Ephrin type-B receptor 4 (Homo sapiens) (UniProt P54760); conditions: at 0.1 µM
T4 sequence (whole entry): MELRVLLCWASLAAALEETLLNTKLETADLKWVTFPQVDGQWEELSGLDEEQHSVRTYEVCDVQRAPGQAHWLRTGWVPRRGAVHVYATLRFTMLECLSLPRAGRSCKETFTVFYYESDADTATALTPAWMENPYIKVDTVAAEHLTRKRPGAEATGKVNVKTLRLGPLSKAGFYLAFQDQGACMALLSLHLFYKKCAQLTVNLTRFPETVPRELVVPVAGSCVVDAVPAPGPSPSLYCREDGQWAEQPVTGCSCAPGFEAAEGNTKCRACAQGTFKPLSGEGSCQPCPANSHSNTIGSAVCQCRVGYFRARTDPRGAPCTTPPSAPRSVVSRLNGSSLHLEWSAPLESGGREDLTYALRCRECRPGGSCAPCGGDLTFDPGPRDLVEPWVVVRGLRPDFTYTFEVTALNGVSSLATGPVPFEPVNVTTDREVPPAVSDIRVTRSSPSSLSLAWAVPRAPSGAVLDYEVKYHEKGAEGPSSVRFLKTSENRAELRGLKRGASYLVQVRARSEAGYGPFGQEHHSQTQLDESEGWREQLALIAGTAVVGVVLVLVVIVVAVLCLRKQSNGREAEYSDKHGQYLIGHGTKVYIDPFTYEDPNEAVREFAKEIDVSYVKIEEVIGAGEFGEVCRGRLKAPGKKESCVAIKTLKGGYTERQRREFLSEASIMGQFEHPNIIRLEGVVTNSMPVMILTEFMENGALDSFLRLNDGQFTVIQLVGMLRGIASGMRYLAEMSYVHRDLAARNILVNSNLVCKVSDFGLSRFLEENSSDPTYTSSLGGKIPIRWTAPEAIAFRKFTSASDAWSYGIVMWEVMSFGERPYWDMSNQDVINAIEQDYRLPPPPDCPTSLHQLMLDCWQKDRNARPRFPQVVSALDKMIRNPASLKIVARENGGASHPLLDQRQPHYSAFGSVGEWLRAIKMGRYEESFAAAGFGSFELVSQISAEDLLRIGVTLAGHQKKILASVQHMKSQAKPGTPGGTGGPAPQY

[14] = target: T4, Ephrin type-B receptor 4 (Homo sapiens); conditions: at 1 µM
[15] = target: Receptor tyrosine-protein kinase erbB-2 (Homo sapiens) (UniProt P04626); conditions: at 0.1 µM
[16] = target: Receptor tyrosine-protein kinase erbB-2 (Homo sapiens) (UniProt P04626); conditions: at 1 µM
[17] = target: Receptor tyrosine-protein kinase erbB-4 (Homo sapiens) (UniProt Q15303); conditions: at 0.1 µM
Chain of Receptor tyrosine-protein kinase erbB-4 (Homo sapiens) (Q15303 whole entry): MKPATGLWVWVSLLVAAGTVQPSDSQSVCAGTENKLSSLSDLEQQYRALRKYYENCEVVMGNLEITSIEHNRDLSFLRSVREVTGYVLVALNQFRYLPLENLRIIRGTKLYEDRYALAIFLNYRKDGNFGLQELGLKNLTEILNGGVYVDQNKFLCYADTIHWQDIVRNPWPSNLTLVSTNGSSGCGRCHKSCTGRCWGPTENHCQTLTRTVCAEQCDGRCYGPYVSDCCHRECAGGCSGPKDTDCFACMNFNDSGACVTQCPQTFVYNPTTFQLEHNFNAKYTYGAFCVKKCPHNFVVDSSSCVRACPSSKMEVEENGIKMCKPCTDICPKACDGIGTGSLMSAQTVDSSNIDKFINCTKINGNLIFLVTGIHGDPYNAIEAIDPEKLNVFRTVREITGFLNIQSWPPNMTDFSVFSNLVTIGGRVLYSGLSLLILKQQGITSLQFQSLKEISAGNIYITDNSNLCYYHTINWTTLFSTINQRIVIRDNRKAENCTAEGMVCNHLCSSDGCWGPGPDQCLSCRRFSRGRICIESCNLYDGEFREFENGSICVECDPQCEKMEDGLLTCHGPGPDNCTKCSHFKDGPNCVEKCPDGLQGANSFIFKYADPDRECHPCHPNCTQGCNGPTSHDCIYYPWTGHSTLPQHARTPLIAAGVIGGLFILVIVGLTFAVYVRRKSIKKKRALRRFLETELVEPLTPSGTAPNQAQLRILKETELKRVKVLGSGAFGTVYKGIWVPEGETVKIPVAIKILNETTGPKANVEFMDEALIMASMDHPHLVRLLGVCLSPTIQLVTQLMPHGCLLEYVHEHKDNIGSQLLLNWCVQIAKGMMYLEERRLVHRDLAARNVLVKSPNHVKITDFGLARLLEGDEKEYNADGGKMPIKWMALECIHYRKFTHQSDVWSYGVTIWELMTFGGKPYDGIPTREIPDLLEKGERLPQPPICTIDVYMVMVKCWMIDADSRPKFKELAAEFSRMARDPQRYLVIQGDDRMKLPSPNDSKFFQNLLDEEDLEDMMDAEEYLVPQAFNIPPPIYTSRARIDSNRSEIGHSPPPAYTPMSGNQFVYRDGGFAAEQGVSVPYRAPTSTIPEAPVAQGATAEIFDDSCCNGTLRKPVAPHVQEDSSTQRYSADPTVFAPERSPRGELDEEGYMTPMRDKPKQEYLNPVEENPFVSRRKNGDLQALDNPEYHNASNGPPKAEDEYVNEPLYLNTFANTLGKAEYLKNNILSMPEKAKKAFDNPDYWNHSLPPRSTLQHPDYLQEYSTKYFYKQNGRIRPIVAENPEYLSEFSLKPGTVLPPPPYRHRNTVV

[18] = target: Receptor tyrosine-protein kinase erbB-4 (Homo sapiens) (UniProt Q15303); conditions: at 1 µM
[19] = target: Tyrosine-protein kinase Fer (Homo sapiens) (UniProt P16591); conditions: at 0.1 µM;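 note: reported figures are averaged percent inhibition of FER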
Chain of Tyrosine-protein kinase Fer (Homo sapiens) (P16591 whole entry, looked up): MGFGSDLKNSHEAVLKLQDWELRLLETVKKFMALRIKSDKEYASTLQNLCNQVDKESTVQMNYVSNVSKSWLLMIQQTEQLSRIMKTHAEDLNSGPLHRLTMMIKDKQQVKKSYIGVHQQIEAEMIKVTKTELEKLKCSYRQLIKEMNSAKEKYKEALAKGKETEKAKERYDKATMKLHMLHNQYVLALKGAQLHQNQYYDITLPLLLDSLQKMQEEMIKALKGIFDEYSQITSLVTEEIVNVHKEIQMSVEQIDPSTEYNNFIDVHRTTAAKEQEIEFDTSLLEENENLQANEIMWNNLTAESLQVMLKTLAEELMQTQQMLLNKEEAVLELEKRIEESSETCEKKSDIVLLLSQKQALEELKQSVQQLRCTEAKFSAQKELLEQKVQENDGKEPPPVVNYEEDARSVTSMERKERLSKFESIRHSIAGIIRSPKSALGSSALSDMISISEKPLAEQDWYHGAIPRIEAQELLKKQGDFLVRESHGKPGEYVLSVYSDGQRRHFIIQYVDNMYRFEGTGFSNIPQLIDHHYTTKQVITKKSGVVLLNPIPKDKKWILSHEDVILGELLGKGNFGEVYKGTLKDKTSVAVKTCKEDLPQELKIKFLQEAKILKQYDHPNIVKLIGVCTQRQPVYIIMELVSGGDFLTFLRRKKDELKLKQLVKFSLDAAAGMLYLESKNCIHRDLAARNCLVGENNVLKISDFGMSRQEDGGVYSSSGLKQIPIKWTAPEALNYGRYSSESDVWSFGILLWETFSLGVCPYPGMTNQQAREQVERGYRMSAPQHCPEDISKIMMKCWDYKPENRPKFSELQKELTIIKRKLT

[20] = target: T2, Ephrin type-B receptor 2 (Homo sapiens); conditions: at 1 µM

Chain of Epidermal growth factor receptor (Homo sapiens), P00533 [T790M] (P00533 whole entry T790M): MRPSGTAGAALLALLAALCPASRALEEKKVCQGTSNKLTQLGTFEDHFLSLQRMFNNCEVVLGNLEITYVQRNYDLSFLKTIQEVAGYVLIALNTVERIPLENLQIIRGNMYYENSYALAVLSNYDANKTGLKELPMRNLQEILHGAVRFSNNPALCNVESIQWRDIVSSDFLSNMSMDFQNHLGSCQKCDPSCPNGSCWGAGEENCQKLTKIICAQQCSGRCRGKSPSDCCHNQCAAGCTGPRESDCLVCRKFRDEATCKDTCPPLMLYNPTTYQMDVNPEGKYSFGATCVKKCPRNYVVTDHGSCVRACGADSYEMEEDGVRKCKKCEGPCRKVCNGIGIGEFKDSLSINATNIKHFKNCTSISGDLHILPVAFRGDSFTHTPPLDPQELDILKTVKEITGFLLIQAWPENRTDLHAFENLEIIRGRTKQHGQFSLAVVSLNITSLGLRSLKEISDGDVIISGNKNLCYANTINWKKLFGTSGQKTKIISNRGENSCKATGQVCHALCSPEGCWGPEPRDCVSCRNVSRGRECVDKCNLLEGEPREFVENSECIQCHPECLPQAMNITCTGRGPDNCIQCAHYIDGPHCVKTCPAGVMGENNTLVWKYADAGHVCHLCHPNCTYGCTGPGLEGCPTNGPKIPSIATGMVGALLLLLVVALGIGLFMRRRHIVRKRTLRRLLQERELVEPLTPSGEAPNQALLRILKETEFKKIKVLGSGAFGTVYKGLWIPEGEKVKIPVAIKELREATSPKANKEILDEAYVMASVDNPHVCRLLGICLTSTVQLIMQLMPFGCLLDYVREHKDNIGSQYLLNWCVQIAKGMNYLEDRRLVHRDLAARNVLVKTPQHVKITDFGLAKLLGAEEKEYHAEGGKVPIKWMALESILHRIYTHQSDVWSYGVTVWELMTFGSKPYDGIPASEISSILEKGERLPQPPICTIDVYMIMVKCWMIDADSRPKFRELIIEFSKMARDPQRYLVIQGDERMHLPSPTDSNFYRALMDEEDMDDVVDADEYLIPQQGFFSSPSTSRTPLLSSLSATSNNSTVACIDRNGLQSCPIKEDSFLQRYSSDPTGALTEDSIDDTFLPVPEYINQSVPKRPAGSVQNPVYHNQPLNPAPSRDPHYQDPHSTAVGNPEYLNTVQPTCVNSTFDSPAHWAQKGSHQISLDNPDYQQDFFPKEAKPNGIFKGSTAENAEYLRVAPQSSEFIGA

Row | Structure (SMILES) | inhibition [1] [%] | inhibition [2] [%] | inhibition [3] [%] | inhibition [4] [%] | inhibition [5] [%] | inhibition [6] [%] | inhibition [7] [%] | inhibition [8] [%] | inhibition [9] [%] | inhibition [10] [%] | inhibition [11] [%] | inhibition [12] [%] | inhibition [13] [%] | inhibition [14] [%] | inhibition [15] [%] | inhibition [16] [%] | inhibition [17] [%] | inhibition [18] [%] | inhibition [19] [%] | inhibition [20] [%]
1 | CCn1c(-c2nonc2N)nc2c(C#CC(C)(C)O)nc(O[C@@H](CN)c3ccccc3)cc21 | -1.37 | 0.5 | -1.45 | -2.73 | -4.53 | -1.47 | -0.7 | -1.14 | -4.76 | -2.94 | 1.57 | -3.07 | -0.46 | 1.16 | -2.68 | -2.4 | 1.38 | 3.97 | 3.77 | 
2 | COc1cc(C=NNc2ncnc3c2cnn3Cc2ccccc2)ccc1O | -3.25 | -1.62 | -0.48 | 15.6 | 32.4 | -4.93 | 3.27 | 6.93 | 21.7 | -3.14 | -7.53 | -0.1 | 4.81 | 7.15 | -6.92 | -3.2 |  |  | 3.46 | 9.74
3 | NS(=O)(=O)c1ccc(-c2ccc3c(NC(=O)C4CC4)n[nH]c3c2)cc1 | -0.38 | -1.39 | 1.78 | 3 | 1.18 | 2.34 | 2.31 | 4.83 | 1.43 | 7.57 | 4.28 | 4.38 | 1.05 | 3.22 | -0.2 | 0.41 | 8.86 | 7.66 | -0.63 | 8.86
4 | Nc1nonc1-c1nc2cnccc2n1C1CCCCC1 | -2.94 | -0.65 | -0.53 | -4.45 | -4.85 | -7.25 | -1.98 | -4.61 | -3.51 | -7.08 | -1.43 | -4.08 | -3.41 | -1.63 | -3.46 | -1.33 | -5.14 | -5.19 | -1.75 | -8.8
5 | Cc1cc(-c2ccco2)cc(C)c1/C=C/c1cncc(-c2nn[nH]n2)c1 | 1.13 | -2.33 | 0.17 | 1.36 | 1.78 | -0.31 | 0.86 | 1.64 | 3.95 | -9.41 | 0.39 | 4.16 | 0.18 | 2.02 | 3.01 | 3.5 | 2.03 | 15.7 | 4.17 | 3.46
6 | NS(=O)(=O)c1ccc(N/C=C2\C(=O)Nc3ccc4ncsc4c32)cc1 | 0.85 | 4.07 | 3.15 | 1.01 | 1.66 | 3.37 | 6.86 | 8.05 | 22.4 | 9.09 | 2.97 | 4.36 | 0.08 | 8.11 | 2.78 | 5.6 | 8.52 | 10.8 | 0.16 | 18.1
7 | COc1cc2c(cc1Nc1nc(Nc3ccsc3C(N)=O)c3cc[nH]c3n1)N(C(=O)CN(C)C)CCC2 | 55 | 29.8 | 77.5 | 1.21 | -1.44 | 1.88 | -0.28 | 0.13 | 4.13 | -6.85 | 0.25 | 1.02 | -2.11 | 1.55 | -0.5 | 1.76 | 8.03 | 35.3 | 79.7 | 5.1
